Assay outcomes deposited in PubChem BioAssay by National Center for Advancing Translational Sciences (NCATS).
Hits are enriched below; roughly 3.4% of the tested compounds scored in any of these assays.
Tau ThT inhib – inhibitors of human tau fibril formation, thioflavin T binding. Potency, µM (doses to about 57.4 µM), for the others: top-dose activity, negative = inhibition, usual class: inhibitors. P10636. recombinant tau K18 P301L, heparin-induced fibrillization, ThT fluorescence. 270,000 compounds, 2.1% hits. AID 1460; further: nearly all actives have a fitted effect of over 55% in size
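In this qHTS, human K18 P301L tau is incubated with compound and heparin for 6 hr at 37 C, and Thioflavin T fluorescence then reports fibril load.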
JMJD2E inh – blocks human JMJD2E demethylase activity; B2RXH2; Potency, µM (highest dose often 57.1 µM), without a hit: at the highest dose activity change, negative = inhibition, most hits filed as inhibitors; 230,000 compounds, 1.6% hits; JMJD2E catalytic domain, FDH-coupled NADH fluorescence (FDH is formaldehyde dehydrogenase);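 further: 0% = wells with enzyme and -100% = buffer wells without enzyme; nearly all actives have a fitted effect of over 50% in size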
Target sequence (B2RXH2 1-337 limits assumed): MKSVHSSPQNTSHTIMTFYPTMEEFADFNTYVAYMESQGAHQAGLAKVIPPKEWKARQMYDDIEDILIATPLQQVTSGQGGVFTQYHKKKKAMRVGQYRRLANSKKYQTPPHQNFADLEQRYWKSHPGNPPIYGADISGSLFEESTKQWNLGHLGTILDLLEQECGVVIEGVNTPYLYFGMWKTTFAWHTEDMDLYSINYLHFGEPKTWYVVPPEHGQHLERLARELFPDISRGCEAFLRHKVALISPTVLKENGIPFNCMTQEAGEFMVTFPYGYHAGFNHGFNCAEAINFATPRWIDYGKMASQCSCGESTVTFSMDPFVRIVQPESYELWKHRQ
Tau fibril FP – tau fibrillization inhibition (FP); Potency, µM (doses to about 57.7 µM), for the others: at the highest dose activity, negative = inhibition, hits mostly inhibitors; K18 P301L tau heparin fibrillization, Alexa594 FP, 6 h; P10636; AID 1468; 280,000 compounds, 0.39% hits; further: nearly all actives have a fitted effect of over 55% in size
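K18 P301L tau (15 uM unlabeled/0.24 uM Alexa 594-labeled, final) + compound + heparin 20 uM final; 100 mM NaOAc pH 7; 6 hr 37 C; ThT 30 uM final added, 1 hr RT; FP ex 555/em 632 nm.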
GoLoco inh red – inhibitors of human Gai1-RGS12 GoLoco interaction (red fluorophore) | P63096 | Gai1:RGS12 GoLoco peptide FP, rhodamine, 10 min | Potency, µM (highest dose often 61.6 µM), inactives show top-dose activity, negative = inhibition, usual class: inhibitors | 230,000 compounds, 0.44% hits; active means well fitted inhibition curve with a large enough effect, not every such curve was filed as active; inactive means no such curve, though single readings can be large or run the other way; further: nearly all actives have a fitted effect of over 30% in size
Target sequence (P63096 whole entry, looked up): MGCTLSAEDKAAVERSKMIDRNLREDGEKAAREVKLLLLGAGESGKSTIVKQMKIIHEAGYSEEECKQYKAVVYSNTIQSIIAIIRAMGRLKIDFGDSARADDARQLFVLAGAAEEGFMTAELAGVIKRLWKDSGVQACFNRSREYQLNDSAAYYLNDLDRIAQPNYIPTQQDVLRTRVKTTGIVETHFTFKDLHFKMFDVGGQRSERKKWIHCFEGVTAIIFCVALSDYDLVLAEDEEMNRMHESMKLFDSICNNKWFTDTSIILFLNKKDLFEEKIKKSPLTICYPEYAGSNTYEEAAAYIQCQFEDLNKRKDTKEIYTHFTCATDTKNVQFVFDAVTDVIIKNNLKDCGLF
Tau fluor cs – counter-screen for tau fibril formation inhibitors; Potency, µM (doses to about 57.7 µM), inactives show at the highest dose activity change, negative = decrease; tau K18 P301L (four-repeat tau fragment) Alexa594 fluorescence, heparin fibrillization; 280,000 compounds, 0.93% hits; further: nearly all actives have a fitted effect of over 55% in size
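Human K18 P301L tau (15 uM unlabeled plus 0.24 uM Alexa 594-labeled, final) in 100 mM sodium acetate pH 7 was mixed with compound and 20 uM heparin and incubated 6 hr at 37 C.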
* marks the source's active call; other numbers are inactive results; ? = inconclusive; nt = no result shown; ! = repeats disagree; [ ] = remark or other dose. Unless noted, the call rests on the fitted dose curve; in most records, active means well fitted curve in the direction sought with a large enough effect; inconclusive means small, poorly fitted or top-dose-only effect, or another doubt; inactive means no such curve, though single readings can be large; an effect the other way counts as inactive or inconclusive. Unless noted, on the % scale 0 is the no-effect control and ±100 the full control effect; potency means the concentration at half of the fitted maximal effect.

SMILES	Tau ThT inhib	JMJD2E inh	Tau fibril FP	GoLoco inh red	Tau fluor cs
CCOC(=O)c1c(-c2ccccc2)csc1NC(=O)c1ccc(N2C(=O)CCC2=O)cc1	0%	-4%	-5%	-7%	-12%
c1ccc(-c2nnc(-c3ccccn3)s2)nc1	?	2.8µM*	16%	-5%	1%
Cn1nc(C(=O)NCCc2ccc(Cl)cc2)c2c1-c1ccccc1SC2	3%	nt	-5%	nt	0%
CCCC(=Nc1ccc(N)cc1)C1=C(O)C(C(=O)OC)C(C)(C)CC1=O (centres undefined)	7.9µM*	?	14µM*	14µM*	7.1µM*[quencher]
COc1ccc(Nc2nc(-c3cccs3)cs2)c(OC)c1	11µM*	?	11%	-23%	16µM*[quencher]
CCN(CC)CCNC(=O)c1ccc2c(c1)NC(=O)C(CS(=O)(=O)Cc1ccc(F)cc1Cl)N2 (centres undefined)	?	nt	?	nt	-19%
O=C1CC(Nc2ccc(N3CCOCC3)cc2)C(=O)N1Cc1ccccc1 (centres undefined)	?	?	11%	-14%	-24%
Cc1ccc(NC(=O)c2c(NC(=O)c3ccccc3)sc3c2CCC3)cc1	-5%	nt	-11%	nt	-12%
COc1cccc(-c2nc(SCC(=O)Nc3ccc4c(c3)OCCO4)c(-c3ccc(C)cc3)[nH]2)c1	?	nt	?	nt	5µM*[quencher]
O=C(O)COc1ccc(/C=C/c2ccc3cccc([N+](=O)[O-])c3n2)cc1	7.9µM*	-7%	10%	4%	-16%
CCOC(=O)c1c(C)c(-c2ccccc2)n(CC(=O)Nc2cc(OC)cc(OC)c2)c1C	-4%	nt	-7%	nt	?
COc1ccc(-c2[nH]ncc2-c2ccc3c(c2)OCCO3)c(O)c1	-4%	-4%	7%	5%	-28%
Cc1cc(Cl)ccc1OCC(=O)N(Cc1ccc(N(C)C)cc1)CC1CCCO1 (centres undefined)	?	nt	2%	nt	-19%
CC(=O)Nc1nc(S(=O)(=O)c2ccc(C)cc2)c(Cl)s1	-18%	-7%	-14%	2%	-14%
COc1ccc2nc(N3C(=O)/C(=C/c4ccc(Cl)cc4)NC3=S)sc2c1	1.1µM*	2%	0%	122%	-11%
COc1cccc(Cn2c(C)c(CNCc3ccccc3Cl)c(C(=O)O)c2C)c1	-2%	nt	1%	nt	-2%
CCN1/C(=C/c2cc[n+](C)cc2)C=Cc2cc(C)ccc21	8.9µM*	?	-5%	53%	11%
Nc1nc(-c2ccccc2)c(-c2ccccc2)s1	-4%	-8%	12%	7%	?
COC(=O)CCC(=O)OC	nt	nt	nt	8%	nt
CCn1c(CSc2nc3ccccc3s2)nnc1SCC(=O)c1ccc(O)c(O)c1	?	14µM*	-3%	4%	?
COc1ccc2ncc3c(-c4ccc(C)c(C)c4)nn(CC(=O)Nc4ccccc4)c3c2c1	-13%	nt	-10%	nt	-22%
COC(=O)c1[nH]c2ccc(Br)cc2c1NC(=O)CN1CCCc2ccccc21	?	-23%	3%	14%	5µM*[quencher]
COc1cc2c(cc1OC)C1(C)N(CC2)C(C(C)=O)=NN1c1ccc(Cl)cc1 (centres undefined)	10µM*	?	16%	3%	?
O=C1c2c(O)ccc([N+](=O)[O-])c2C(=O)c2c([N+](=O)[O-])ccc(O)c21	nt	nt	nt	-2%	nt
COc1ccc(-c2nc(-c3cccs3)c(-c3cccs3)[nH]2)cc1O	13µM*	?	-2%	20%	13µM*[quencher]
SMILES	Tau ThT inhib	JMJD2E inh	Tau fibril FP	GoLoco inh red	Tau fluor cs
O=S(=O)(NCCNC/C=C/c1ccc(Br)cc1)c1cccc2cnccc12	-5%	-3%	?	14%	-24%
CCOC(=O)C1=C(c2ccccc2)O/C(=C(/C#N)C(F)(F)F)S1	16µM*	-14%	?	10%	?
Clc1ccc(-c2csc(-c3cccnc3)n2)s1	nt	?	2%	4%	-26%
CC(C)CN1C(=O)/C(=C(/C#N)C(=O)NC2CCCCC2)c2ccccc21	18µM*	-4%	?	-6%	-13%
Cc1ccccc1N=Nc1c(C)[nH]n(-c2ccccc2)c1=O	-17%	4%	2%	8%	-17%
Cc1cc(C)cc(Oc2cc(NC(=O)c3cn(C)nc3C)cc([N+](=O)[O-])c2)c1	5%	-10%	?	7%	2.5µM*[quencher]
Cc1cccc(NS(=O)(=O)c2ccc3c(c2)[C@H]2C=CC[C@H]2[C@@H](c2ccc(F)cc2)N3)c1	?	nt	-8%	nt	5.6µM*[quencher]
CCC(=O)Oc1c(Sc2ccc(C)cc2)c(C)nn1-c1ccccc1	?	nt	?	nt	-23%
COc1cc(/C=C2\NC(=S)N(C)C2=O)ccc1O	?	5%	5%	49%	-16%
CC(C)N=c1scc(-c2ccco2)n1/N=C/c1ccc(O)c(O)c1	14µM*	?	?	-1%	14µM*[quencher]
CC1(C)CC(=O)C2=C(C1)NC1=C(C(=O)c3ccccc31)C2c1ccccc1 (centres undefined)	?	4%	13%	15%	?
Cc1[nH]n(-c2ccccc2)c(=S)c1C=Nc1ccc([N+](=O)[O-])cc1	25µM*	6.3µM*	?	13µM*	-19%
Cc1cc(O)c(C(C[N+](=O)[O-])c2ccc(Cl)cc2Cl)c(=O)o1 (centres undefined)	28µM*	7%	?	26%	-22%
COc1ccc(CCNc2ccncn2)cc1OC	-17%	-2%	3%	-17%	-12%
CCOC(=O)c1c(N)sc2c1CCSC2	25µM*	?	-14%	24%	?
C=Cc1ccc(Cn2c(SCC(=O)N3CCN(c4ccc(F)cc4)CC3)nc3ccccc32)cc1	-9%	nt	8%	nt	-12%
Cc1ccc(C)c(Nc2nc(N)c3ccccc3n2)c1	-1%	-14%	3%	4%	-4%
Cc1ccc(-c2nc(CCNC(=O)C(=O)Nc3ccc(C)c(Cl)c3)cs2)cc1	4%	nt	1%	nt	6%
Oc1ccccc1/C=N/Nc1cccc2cccnc12	?	?	15%	3%	13µM*[quencher]
Cc1ccc(NCC(=O)N/N=C/c2cc3ccccc3nc2Cl)cc1	18µM*	-11%	2%	5%	?
